# Screens deposited in PubChem by University of Pittsburgh Molecular Library Screening Center.
# HIV RNase H inh-1: blocks HIV-1 RNase H cleavage of RNA/DNA duplex | RT-RNase H RNA/DNA duplex cleavage, fluorescence | AID 565 | inhibition, % at 10 µM | 65,000 tested, 1.9% active; in the data active means inhibition above about 50%
# HIV RNase H inh-2: confirmation of HIV-1 reverse transcriptase RNase H inhibitors; 1,000 tested, 39% active; shares compounds with HIV RNase H inh-1; inhibition, % at 10 µM; Recombinant RT RNase H, fluorescent RNA/DNA duplex cleavage; in the data active means inhibition above about 48%
# Starred values were filed as active, the others as inactive. The full list was thinned out, with hits kept by preference.
SMILES,HIV RNase H inh-1,others
C=CCn1c(SCC(=O)NCCCC)nc2scc(-c3ccco3)c2c1=O,3,
C=CCc1cccc2cc(C(=O)N(CC)CC)c(=O)oc12,-15,
CCn1c2ccccc2c2nnc(SCC(=O)c3ccccc3)nc21,2,
O=c1[nH]cnc2scc(C3COc4ccccc4O3)c12 (stereo unspecified),-14,
N#CC1=C(N)N(c2ccccc2)C2=C(C(=O)CCC2)C1c1cccs1 (stereo unspecified),35,
Cc1oc(C)c2c(=O)ccc3c(c12)OC(N)=C(C#N)C3c1ccccc1 (stereo unspecified),-5,
Cc1cccc2cc(C(c3nnnn3CC3CCCO3)N3CCCc4ccccc43)c(=O)[nH]c12 (stereo unspecified),7,
COc1ccc(NS(=O)(=O)c2ccc(NS(C)(=O)=O)cc2)cc1,6,
CCOC(=O)c1cc2sccc2n1CC(=O)c1ccc2c(c1)OCCO2,-12,
Cc1cc(N2CCN(C3CCCC3)CC2)n2nc(C)c(-c3ccccc3)c2n1,-10,
O=C(O)c1ccc(CSc2nnnn2C2CCCCC2)cc1,-8,
Cc1cc(NS(=O)(=O)c2ccccc2)cc(Cl)c1O,78*,HIV RNase H inh-2=9
C=CCSc1nc2c(c(=O)[nH]c(=O)n2C)n1C(C)C,76*,HIV RNase H inh-2=59*
Brc1ccc(-c2nn3c(-c4ccco4)nnc3s2)o1,7,
Cc1nc(N)sc1-c1csc(Nc2ccccc2)n1,-2,
c1ccc(Cn2nnc3c(N4CCCC4)ncnc32)cc1,-15,
CCOC(=O)c1ccc(CNC(=O)Cn2nnc(-c3ccc(C)cc3)n2)o1,-6,
CCOC(=O)c1ccc(N2C(=O)C3CC=CCC3C2=O)cc1 (stereo unspecified),-7,
COc1ccc(S(=O)(=O)N2CCC(C(=O)N3CCCCCC3)CC2)cc1,1,
CCCCOC(=O)CCc1c(C)[nH]c(=O)c(C#N)c1C,-2,
COC(=O)c1ccc(NC(=O)CSc2nnc(COc3ccc4c(c3)CCCC4)o2)cc1,75*,HIV RNase H inh-2=30
Cn1ccnc1P(=S)(c1nccn1C)N1CCOCC1,87*,HIV RNase H inh-2=62*
NC(=O)C1(N2CCCCC2)CCN(C(=O)NC2CCCCC2)CC1,-23,
N#Cc1ccccc1CSc1nc(N2CCCCC2)nc(N2CCCCC2)n1,0,
COCCNC(=O)CSc1nc2cc(OC)c(OC)cc2c(=O)n1Cc1ccco1,-19,
SMILES,HIV RNase H inh-1,others
O=C(/C=C/c1ccccc1)c1ccccc1,-42,
CCn1c(SCC(=O)Nc2ccc3c(c2)OCCO3)nnc1-c1ccco1,-1,
Cc1ccc(C(=O)C2COC(=O)C2)cc1 (stereo unspecified),1,
CCN(CC)S(=O)(=O)c1ccc(NC(=O)Cn2c(=O)oc3ccccc32)cc1,-7,
CCCCOc1ccc(N2C(=O)CC(N(O)c3ccccc3)C2=O)cc1 (stereo unspecified),13,
COC(=O)Nc1ccc(C)c2nsnc12,-8,
Cc1nc(N2CCN(C(c3ccccc3)c3ccccc3)CC2)[nH]c(=O)c1C,3,
COc1ccc(-n2nnnc2SCC(N)=O)cc1,-9,
COc1cccc(C(=O)Nc2ccc(-c3nc4ccccc4o3)c(O)c2)c1,66*,HIV RNase H inh-2=24
O=C(CN1C(=O)c2ccccc2C1=O)Nc1ccc(-c2nc3ccccc3o2)cc1,66*,HIV RNase H inh-2=1
CCC(=O)Nc1ccc(-c2nnc(SCC(=O)NCC3CCCO3)n2C)cc1 (stereo unspecified),-16,
COc1ccc(-n2c(C)cc(C(=O)Cn3nnc4ccccc4c3=O)c2C)cc1,-12,
c1ccc2nc3c(nc2c1)c1ccccc1n3CCN1CCOCC1,-29,
COc1ccc(/C(O)=C2\C(=O)C(=O)N(c3cc(C)on3)C2c2cccc(OC)c2OC)cc1C (stereo unspecified),1,
O=S(=O)(NC1CCCCC1)c1ccc(Cl)s1,-32,
CC(C)c1nc2sc3c(SCC(=O)NCc4ccco4)ncnc3c2c2c1CCC2,71*,HIV RNase H inh-2=35*
COc1ccc(N2C(=O)C(Cl)=C(N3CCN(Cc4ccccc4)CC3)C2=O)cc1,90*,HIV RNase H inh-2=24
Cn1c(SCCS(=O)(=O)c2ccc(Cl)cc2)nnc1-c1ccccc1,-12,
COc1ccc(C2c3c(oc4ccc(Cl)cc4c3=O)C(=O)N2Cc2ccco2)cc1OC (stereo unspecified),94*,HIV RNase H inh-2=60*
CCOc1cccc(C=Nc2cc(C)cc(C)c2O)c1O,91*,HIV RNase H inh-2=74*
O=C(O)CCC(=O)NC1CCCCC1NC(=O)CCC(=O)O (stereo unspecified),1,
CCOC(=O)N1CCC(NC(=O)Cn2nc(Cc3ccncc3)c3ccccc3c2=O)CC1,0,
N#CCCN1CCN(C(=S)c2ccc(-c3ccc(Cl)cc3)o2)CC1,56*,HIV RNase H inh-2=13
O=S(=O)(c1ccc(Oc2ccc(Br)cc2)cc1)N1CCOCC1,-40,
O=C(CCCN1CCC(O)(c2ccc(Cl)cc2)CC1)c1ccc(F)cc1,0,
SMILES,HIV RNase H inh-1,others
N#Cc1c(-c2ccccc2)cc(-c2ccco2)c(C#N)c1N,46,
CC(C)CCNC(=O)Cn1cc2c(n1)CCCCC2,-3,
COc1ccc(NC(=O)CSc2nnc(CNC(=O)COc3ccc(Cl)cc3)o2)c(OC)c1,-33,
C/C(Cl)=C/Cn1c(SCCN2CCOCC2)nc2c1c(=O)[nH]c(=O)n2C,6,
COc1ccc(-c2ccc(SCC(=O)N3CCCC3)nn2)cc1OC,90*,HIV RNase H inh-2=6
CSc1nnc2c3cc(C)ccc3n(Cc3ccccc3)c2n1,50*,HIV RNase H inh-2=-3
Cc1nnc(NC(=O)NCN2C(=O)C3C4C=CC(C4)C3C2=O)s1 (stereo unspecified),-6,
CCOC(=O)Cc1csc(NC(=O)COc2ccc(N(C)S(=O)(=O)c3cccs3)cc2)n1,-5,
Cc1nc(SCC(=O)c2ccccc2)n[nH]1,59*,HIV RNase H inh-2=17
Cc1ccc(-c2cc(C(=O)NCc3ccco3)c3ccccc3n2)o1,-19,
O=C(Nc1ccc2c(c1)oc1ccccc12)c1ccc2c(c1)OCO2,27,
CCCOc1ccc(/C(O)=C2/C(=O)C(=O)N(CCN(C)C)C2c2ccncc2)cc1 (stereo unspecified),-8,
Oc1ccc2c(c1)C1CCCC1(N1CCOCC1)O2 (stereo unspecified),68*,HIV RNase H inh-2=33
O=C(CSc1ccc2nnc(-c3ccccc3)n2n1)N1CCCCC1,3,
COC(=O)C1=C(C)N2C(=O)CSC2=NC1c1ccc2c(c1)OCO2 (stereo unspecified),-19,
CCOC(=O)c1sc2nc(SCC#N)n(CCCN3CCCC3=O)c(=O)c2c1C,-19,
O=C1CC(c2ccco2)Cc2nc(Nc3nc(-c4ccccc4)c4ccccc4n3)ncc21 (stereo unspecified),73*,HIV RNase H inh-2=66*
CCSc1nc2c(c(=O)[nH]c(=O)n2C)n1C,-6,
O=C1CCC(=O)N1c1ccccc1-c1ccccc1,-11,
COCc1cc(C)c(C#N)c(=S)[nH]1,37,
Cc1csc(Sc2nc3c(c(=O)[nH]c(=O)n3C)n2CCCc2ccccc2)n1,-2,
CCC(=O)N1CN(S(=O)(=O)c2ccc(C)cc2)CC1C (stereo unspecified),3,
CCOC(=O)C1CCN(S(=O)(=O)c2cccc(-c3csc(C)n3)c2)CC1,23,
CCOC(=O)c1nc(N)c(=O)n(-c2ccccc2)n1,-4,
O=C(Nc1c(C(=O)O)oc2ccc(Br)cc12)c1ccccc1,-8,
